From PubChem BioAssay
Compounds with a hit are over-represented: about 1.4% of the library has one in this group of screens.
p53 reactivator: re-activators of mutant p53; H1299 p53-A138V BP100-luciferase reporter, luminescence, 24 h; Potency, µM (doses to about 92.2 µM), hits mostly activators; 320,000 tested, 0.063% active; also: nearly all actives have a fitted effect of over 45% in size
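H1299 (p53-null), stable ts p53-A138V + BP100-Luc; 1000 cells/well, Opti-MEM/10% FBS; cpd 4 pt, 1:5; 24 h, 37 deg C, 5% CO2; detection reagent 10 min RT; luminescence.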
IL-2 act: IL-2 activation | activation, % (series mostly up to about 46 µM) | 360,000 tested, 0.065% active | AID 652025 | IL-2 activation reporter assay, cell-based qHTS; stimulated with anti-CD3/CD4/CD28 beads; in transgenic mouse T cells; in the data active = activation above about 50%; inconclusive = mostly about 30% to 49%
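EGFP and DsRed fluorescence is measured by plate cytometry in unstimulated transgenic mouse T cells exposed to compound for 60 minutes, then stimulated 18 hours at 37 degrees C with anti-CD3/anti-CD4 beads plus anti-CD28.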
uPA generation: inhibitors of cell surface uPA generation. cell surface uPA generation assay, qHTS. Potency, µM (series often up to 38.3 µM), most hits filed as inhibitors. 330,000 tested, 0.31% active. AID 540303; active = well fitted inhibition curve with a large enough effect; inconclusive = small, poorly fitted or top-dose-only effect; inactive = no such curve, though single readings can be large or run the other way; tested in mouse RAW 264.7 cells; also: nearly all actives have a fitted effect of over 55% in size
BRCA1 expr up: activators of BRCA1 expression. 380,000 tested, 1.1% active. MCF7-BRCA1-FFLuc reporter, luminescence, 48 h; response scale: scaled: vehicle 0%, 10 µM genistein 100%. Potency, µM (titrated, usually from 46.1 µM), hits mostly activators. AID 624202; also: nearly all actives have a fitted effect of over 80% in size
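MCF7 cells carrying a BRCA1-firefly luciferase reporter (2000 cells/well, phenol-red free MEM) were attached for 2 h at 37 °C, then given compounds for 48 h. Luminescence was read 15 min after luciferase reagent; activity normalized to genistein (10 microM) and DMSO.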
TCR act: T cell receptor activation. primary human leukocytes, anti-CD3, IL-2 HTRF, 48 h. Potency, µM (top dose mostly 9.22 µM), hits mostly activators. 330,000 tested, under 10 active
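Human primary leukocytes + a-CD3 beads + cpd, 48 hr; IL-2 in supernatant by HTRF (ex 320nm / em 665nm). No co-stimulatory signal supplied.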
Each line names hits and unclear results; the compound was inactive in the other large screens. Unless noted, calls follow the shape of the dose curve; as a rule, active = well fitted curve in the direction sought with a large enough effect; inconclusive = small, poorly fitted or top-dose-only effect, or another doubt; inactive = no such curve, though single readings can be large; an effect the other way counts as inactive or inconclusive.

COC(=O)c1cc(Cl)c(NC(=O)c2ccc(C(C)(C)C)cc2)cc1OC	BRCA1 expr up 3.55µM (no result: uPA generation, TCR act)
CCCS(=O)(=O)c1c(S(=O)(=O)CCC)c2c(C)cccn2c1C(N)=O	none
CC(C)c1ccc(C(O)Cc2nc3ccccc3n2C)cc1 (centres undefined)	p53 reactivator inconclusive, BRCA1 expr up inconclusive
Cc1cccc(C)c1NC(=O)c1ccc2c(c1)N(Cc1cccc(Cl)c1)C(=O)c1ccccc1S2=O (centres undefined)	none (no result: p53 reactivator, IL-2 act, uPA generation, TCR act)
O=C(Nc1ccc2ccccc2c1)c1ccc(Cl)cc1	p53 reactivator inconclusive, uPA generation 10µM, BRCA1 expr up inconclusive
Cc1ccc(NC(=O)Cn2c(=O)n(CCCCC(=O)NCc3ccccc3Cl)c(=O)c3ccccc32)cc1C	none (no result: p53 reactivator, IL-2 act, uPA generation, TCR act)
N#C/C(C(=O)c1ccccc1)=C1/CCCCCN1	p53 reactivator inconclusive, BRCA1 expr up 4µM
COc1ccc(-c2cn(Cc3ccc(C)cc3)nn2)cc1	BRCA1 expr up 8.91µM (no result: p53 reactivator)
COc1cccc(CNC(=O)CN2C(=O)N(c3cc(C)ccc3C)S(=O)(=O)c3ccccc32)c1OC	none (no result: p53 reactivator, IL-2 act, uPA generation, TCR act)
O=C(NCCc1ccccc1)c1nc2ncccn2n1	none (no result: uPA generation, TCR act)
CC(C)(C)C(=O)CSc1n[nH]c(-c2ccccc2)n1	BRCA1 expr up 7.9µM (no result: p53 reactivator, IL-2 act, uPA generation, TCR act)
CNC(=O)c1c(NC(=O)c2ccc(S(=O)(=O)N3CCCCC3C)cc2)sc2c1CCC2 (centres undefined)	none (no result: p53 reactivator, IL-2 act, uPA generation, TCR act)
Cc1ccc(NC(=O)CNC(=O)c2ccco2)cc1	BRCA1 expr up 11.2µM
O=c1c2ccccc2nnn1-c1ccc(Br)cc1	BRCA1 expr up 4.5µM
Cc1ccc(C)c(NC(=O)Cn2c(=O)ccc3cc(S(=O)(=O)N4CCCC4)ccc32)c1	none (no result: p53 reactivator, IL-2 act, uPA generation, TCR act)
O=C(Nc1ccc(C(=O)O)cc1)/C(=C\C=C\c1ccccc1)NC(=O)c1ccccc1Br	BRCA1 expr up 10µM
Cc1ccc(OCC(=O)Nc2ccc3nc(SCC(=O)Nc4ccc(C)cc4C)sc3c2)cc1	none (no result: p53 reactivator, IL-2 act, uPA generation, TCR act)
COc1cccc(C(=O)Nc2cccc(-c3ccc(N4CCOCC4)nn3)c2)c1OC	none
CCCSc1ncc(Cl)c(C(=O)Nc2sc3c(c2C(=O)NCC)CCCC3)n1	none (no result: p53 reactivator, IL-2 act, uPA generation, TCR act)
NS(=O)(=O)c1ccc(S(=O)(=O)N2CCN(c3nc(-c4cccs4)nc4ccccc34)CC2)cc1	none (no result: p53 reactivator, IL-2 act, uPA generation, TCR act)
CCOC(=O)C1CCN(C(=O)c2cc3cc(C)ccc3[nH]2)CC1	BRCA1 expr up 2.8µM (no result: TCR act)
Cc1ccc(NC(=O)CSc2nc(C)c(C)c(C)n2)c([N+](=O)[O-])c1	none
Cc1cc(-n2c(C)cc(C(=O)CSc3ccccn3)c2C)no1	p53 reactivator inconclusive, BRCA1 expr up 4µM
CC1CCN(S(=O)(=O)c2ccc3c(ccc(=O)n3CC(=O)NCc3ccc(Cl)cc3)c2)CC1	none (no result: p53 reactivator, IL-2 act, uPA generation, TCR act)
COc1ccc(N/C=C2\CCOC2=O)cc1	none (no result: uPA generation)
CC1Cc2nc(SCC(=O)Nc3ccc4c(c3)OCO4)n(Cc3ccccc3)c(=O)c2S1 (centres undefined)	BRCA1 expr up 11µM
O=C(CSc1n[nH]c(-c2ccccc2)n1)c1ccccc1	none
CN(C)C(=O)c1ccc(COc2ccccc2Br)o1	BRCA1 expr up 10µM
Fc1ccc(CSc2nnc3ccccn23)c(Cl)c1	BRCA1 expr up 10µM
COc1ccc2nc(NC(=O)c3ccccc3C(=O)O)sc2c1	none
Cc1cc(C(=O)OCC(N)=O)c(C)n1-c1ccccc1	none
O=[N+]([O-])c1cc(/C=N/N2CCCCC2)ccc1Cl	p53 reactivator inconclusive, BRCA1 expr up 11µM
CC1Cc2nc(SCC(=O)Nc3ccc4c(c3)OCCO4)n(C)c(=O)c2S1 (centres undefined)	none
Nc1nc2nc(-c3ccccc3)cc(=O)n2[nH]1	none
Cc1ccc(C)c(CN2C(=O)c3ccccc3S(=O)c3ccc(C(=O)N4CCCCC4)cc32)c1 (centres undefined)	none (no result: p53 reactivator, IL-2 act, uPA generation, TCR act)
CCCCc1nn2c(=O)cc(COC(=O)c3cccs3)nc2s1	none (no result: p53 reactivator, IL-2 act, uPA generation, TCR act)
CC1CCC(NC(=O)c2ccc3nc[nH]c3c2)CC1 (centres undefined)	p53 reactivator inconclusive, BRCA1 expr up 11.2µM
Cc1cc2nc(-c3ccccc3)cc(=O)n2[nH]1	BRCA1 expr up 10µM
Cc1ccc(C(=O)NCCSC(C)(C)C)cc1[N+](=O)[O-]	p53 reactivator inconclusive, BRCA1 expr up 11µM
O=S(=O)(c1ccc(-c2nc3ccccc3s2)cc1)N1CCCC1	BRCA1 expr up 2.51µM (no result: uPA generation)
COc1ccccc1CNC(=O)CCCn1c(=O)c2ccccc2n(Cc2ccc(C)cc2)c1=O	none (no result: p53 reactivator, IL-2 act, uPA generation, TCR act)
COCCNc1c(-c2cc3ccc(C)c(C)c3[nH]c2=O)nc2ccccn12	BRCA1 expr up 2.2µM
COc1ccc2c(=O)c(-c3ccccc3)coc2c1	uPA generation inconclusive, BRCA1 expr up inconclusive
